Reference: PubChem BioAssay (NCI)
Where “and” joins values, the source holds several entries; their conditions need not be identical. Equal values may be shown once. About 83,000 compounds went through this panel and 20% of them were active in at least one assay; those are over-represented in the sample as a whole.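 Interpretation: 100, growth as untreated; towards 0, rising growth inhibition; 0, no net growth; 0 to -100, cell death. Compounds scoring below 10 were considered active.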 Values without a mark were called inactive. Calls of active or inactive are those of the source.

Tested on: MDA-MB-468 breast
Assay: NCI-60 one-dose screen, 48 h (100 = growth as untreated, 0 = no growth, -100 = all killed)
Settings: 10 µM unless noted

Row | Compound | growth
1 | COc1cccc(CNc2nnc(C)c(C)n2)c1O | 91.7%
2 | CN1CCN(Cc2ccc(NC(=O)c3cncc(C#Cc4c(N)ncc5c(F)cccc45)c3)cc2C(F)(F)F)CC1 | -82% (active)
3 | O=C(CCCCCCCCC(=O)Nc1cccc(C2=NCCN2)c1)Nc1cccc(C2=NCCN2)c1 | 118%
4 | CCc1c(CC(=O)O)c2cc(C)ccc2n1Cc1ccc(Cl)cc1 | 95.3% and 94.5%
5 | N#C/C(=C/C=C/c1ccccc1)S(=O)c1ccccc1 (stereo not given) | -56% (active)
6 | C=C(C)[C@@H]1CC[C@]2(C)[C@H](CC=C3[C@@H]4CC(C)(C)CC[C@]4(C(=O)NCC#CCN4CCN(C)CC4)CC[C@]32C)[C@@]1(C)CCC#N | 47.9%
7 | C/C(=N\Nc1nc(C)cs1)c1cc2ccccc2o1 | 82.6%
8 | Oc1cccc(-c2nc(N3CCOCC3)c3c4c(sc3n2)CCCC4)c1 | 46.1%
9 | COc1cc(Br)c(-c2nc(-c3ccccc3)c(-c3ccccc3)n2Cc2ccccc2)cc1OC | 54%
10 | N#Cc1c(N)n2c(nc1=Nc1ccc(Cl)cc1)sc1cc(Cl)ccc12 | 22.5%
